According to PubChem BioAssay (NCI):
The panel holds about 83,000 compounds, 20% with a hit somewhere; the sample as a whole holds those more often.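 96-well plates, one dose, 48 hours. Percent growth reported; active if below 10.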 The source made the active and inactive calls.

Assays:
Assay in all cases: NCI-60 one-dose screen, 48 h (100 = growth as untreated, 0 = no growth, -100 = all killed)
Conditions in all cases: 10 µM unless noted
NCI-H23 lung = system: NCI-H23 lung
NCI-H226 lung = system: NCI-H226 lung
NCI-H322M lung = system: NCI-H322M lung
HOP-62 NSCLC = system: HOP-62 NSCLC
NCI-H460 lung = system: NCI-H460 lung
HOP-92 NSCLC = system: HOP-92 NSCLC
786-0 renal = system: 786-0 renal
COLO 205 colon = system: COLO 205 colon
DU-145 prostate = system: DU-145 prostate
K-562 leukemia = system: K-562 leukemia
MALME-3M melanoma = system: MALME-3M melanoma
MDA-MB-231 breast = system: MDA-MB-231 breast
RXF 393 renal = system: RXF 393 renal
SF-268 CNS = system: SF-268 CNS
SF-295 CNS = system: SF-295 CNS
SF-539 CNS = system: SF-539 CNS
M14 melanoma = system: M14 melanoma
NCI-H522 lung = system: NCI-H522 lung
A549/ATCC NSCLC = system: A549/ATCC NSCLC
UACC-257 melanoma = system: UACC-257 melanoma

Measured: growth

O=C1c2cccc3cccc(c23)C(=O)N1CCCCCCCCCCN1C(=O)c2cccc3cccc(c23)C1=O
inactive: NCI-H23 lung 112% | NCI-H226 lung 96.4% | NCI-H322M lung 111% | HOP-62 NSCLC 104% | NCI-H460 lung 102% | HOP-92 NSCLC 108% | 786-0 renal 109% | COLO 205 colon 119% | DU-145 prostate 123% | K-562 leukemia 103% | MALME-3M melanoma 113% | MDA-MB-231 breast 108% | RXF 393 renal 96.6% | SF-268 CNS 100% | SF-295 CNS 95.3% | SF-539 CNS 102% | M14 melanoma 119%

Cc1cc2nc(CN)[nH]c2cc1C
inactive: NCI-H23 lung 103% | NCI-H226 lung 105% | NCI-H322M lung 107% | HOP-62 NSCLC 98.9% | NCI-H460 lung 103% | HOP-92 NSCLC 84% | 786-0 renal 97.4% | COLO 205 colon 104% | DU-145 prostate 106% | K-562 leukemia 102% | MALME-3M melanoma 104% | MDA-MB-231 breast 117% | RXF 393 renal 107% | SF-268 CNS 106% | SF-295 CNS 98.1% | SF-539 CNS 106% | M14 melanoma 99.9%

Nc1cc(C(=O)O)cc(C(=O)O)c1
inactive: NCI-H23 lung 108% | NCI-H226 lung 108% | NCI-H322M lung 102% | HOP-62 NSCLC 98.1% | NCI-H460 lung 112% | NCI-H522 lung 91% | A549/ATCC NSCLC 108% | 786-0 renal 96.8% | COLO 205 colon 99% | DU-145 prostate 145% | K-562 leukemia 96.6% | MALME-3M melanoma 92.8% | MDA-MB-231 breast 102% | RXF 393 renal 128% | SF-268 CNS 115% | SF-295 CNS 113% | SF-539 CNS 103% | UACC-257 melanoma 110%

COc1cc(OC)c(C(=O)/C=C/c2cccc(OC(C)=O)c2)cc1CC=C(C)C
inactive: NCI-H23 lung 72.2% | NCI-H226 lung 69.6% | NCI-H322M lung 98.9% | HOP-62 NSCLC 114% | NCI-H460 lung 89.4% | HOP-92 NSCLC 56.5% | 786-0 renal 91.4% | COLO 205 colon 111% | DU-145 prostate 69.2% | K-562 leukemia 16.5% | MALME-3M melanoma 122% | MDA-MB-231 breast 77.6% | SF-268 CNS 70.4% | SF-295 CNS 97.7% | SF-539 CNS 90.6%

ClC1=NC(Cl)C(Cl)=N/C1=N\c1ncn[nH]1 (stereo unspecified)
active: HOP-92 NSCLC -60% | COLO 205 colon -76.4% | DU-145 prostate -78.9% | K-562 leukemia -48% | MALME-3M melanoma -64.3% | RXF 393 renal -64.6%
inactive: NCI-H23 lung 62.8% | NCI-H226 lung 106% | NCI-H322M lung 89.2% | HOP-62 NSCLC 39.3% | NCI-H460 lung 73.3% | 786-0 renal 81.2% | MDA-MB-231 breast 72.7% | SF-268 CNS 33.8% | SF-295 CNS 101% | SF-539 CNS 67.5% | M14 melanoma 39.2%

Cn1c(=O)c2c(nc(N/N=C/c3ccccc3Cl)n2C)n(C)c1=O
inactive: NCI-H23 lung 94.4% | NCI-H226 lung 107% | NCI-H322M lung 116% | HOP-62 NSCLC 112% | NCI-H460 lung 120% | NCI-H522 lung 83.1% | A549/ATCC NSCLC 107% | 786-0 renal 97.8% | COLO 205 colon 113% | DU-145 prostate 140% | K-562 leukemia 100% | MALME-3M melanoma 109% | MDA-MB-231 breast 100% | RXF 393 renal 112% | SF-268 CNS 124% | SF-295 CNS 101% | SF-539 CNS 87.2% | UACC-257 melanoma 94.8%

O=[N+]([O-])c1ccc(Sc2nc(Cl)nc(NC3CCCC3)n2)cc1
active: NCI-H23 lung -70.2% [100 µM] | NCI-H226 lung -44.4% [100 µM] | NCI-H322M lung -92.2% [100 µM] | HOP-62 NSCLC -78.9% [100 µM] | NCI-H460 lung -51.1% [100 µM] | HOP-92 NSCLC -74.7% [100 µM] | 786-0 renal -83.5% [100 µM] | COLO 205 colon -61.5% [100 µM] | DU-145 prostate -100% [100 µM] | K-562 leukemia -32.1% [100 µM] | MALME-3M melanoma -80.9% [100 µM] | MDA-MB-231 breast -90.3% [100 µM] | RXF 393 renal -75.4% [100 µM] | SF-268 CNS -93% [100 µM] | SF-295 CNS -93.9% [100 µM] | M14 melanoma -94.6% [100 µM]

O=C(c1ccc(OCCN2CCCCC2)cc1)c1c(-c2ccc(O)cc2)sc2cc(O)ccc12
inactive: NCI-H23 lung 82.5% | NCI-H226 lung 92.3% | NCI-H322M lung 114% | HOP-62 NSCLC 89.2% | NCI-H460 lung 93.5% | HOP-92 NSCLC 66.7% | A549/ATCC NSCLC 91.6% | 786-0 renal 74.7% | MALME-3M melanoma 99.4% | MDA-MB-231 breast 72.2% | RXF 393 renal 70.2% | SF-268 CNS 84.3% | SF-295 CNS 106% | SF-539 CNS 98.6% | UACC-257 melanoma 92.8% | M14 melanoma 93.3%

O=C(CC(=O)c1ccccc1F)Nc1ccc([N+](=O)[O-])cc1
inactive: NCI-H23 lung 105% | NCI-H226 lung 86.2% | NCI-H322M lung 91.5% | HOP-62 NSCLC 114% | NCI-H460 lung 104% | HOP-92 NSCLC 79.6% | 786-0 renal 101% | COLO 205 colon 105% | DU-145 prostate 119% | K-562 leukemia 91.9% | MALME-3M melanoma 93.6% | MDA-MB-231 breast 103% | RXF 393 renal 103% | SF-268 CNS 105% | SF-295 CNS 98% | SF-539 CNS 93.2% | M14 melanoma 100%

COc1ccc(/C=C/c2nc(NCCCN(C)C)c3ccccc3n2)cc1
inactive: NCI-H23 lung 73.6% | NCI-H226 lung 103% | NCI-H322M lung 82.7% | HOP-62 NSCLC 83.9% | NCI-H460 lung 33.2% | A549/ATCC NSCLC 91.2% | 786-0 renal 78% | COLO 205 colon 85.9% | DU-145 prostate 96.5% | MALME-3M melanoma 25.9% | MDA-MB-231 breast 18.7% | SF-268 CNS 55% | SF-295 CNS 65.8% | SF-539 CNS 47.5% | UACC-257 melanoma 97.3%
active: HOP-92 NSCLC 0.889% | K-562 leukemia -75.3%

CCN(CC)CCCCCCCCNc1c2ccc(Cl)cc2nc2ccc(OC)cc12
active: NCI-H23 lung -43.8% | NCI-H226 lung -21.4% | NCI-H322M lung -39.2% | HOP-62 NSCLC -67.8% | NCI-H460 lung -51.6% | HOP-92 NSCLC -75.9% | 786-0 renal -88.8% | COLO 205 colon -84.6% | DU-145 prostate -66.6% | K-562 leukemia -39.3% | MALME-3M melanoma -65.6% | MDA-MB-231 breast -72.2% | RXF 393 renal -92.8% | SF-268 CNS -73.2% | SF-295 CNS -76% | SF-539 CNS -82%

N/C(=N\O)c1ncc(-c2ccc(C(F)(F)F)cc2)c(NC2CCCCCC2)n1
active: NCI-H23 lung -78.9% [100 µM] | NCI-H226 lung -42.4% [100 µM] | NCI-H322M lung -95.8% [100 µM] | HOP-62 NSCLC -74.2% [100 µM] | NCI-H460 lung -64.8% [100 µM] | HOP-92 NSCLC -89.5% [100 µM] | 786-0 renal -91.5% [100 µM] | COLO 205 colon -58.2% [100 µM] | DU-145 prostate -96.1% [100 µM] | K-562 leukemia -60.4% [100 µM] | MALME-3M melanoma -92.6% [100 µM] | MDA-MB-231 breast -66.3% [100 µM] | RXF 393 renal -67% [100 µM] | SF-268 CNS -89.4% [100 µM] | SF-295 CNS -94.7% [100 µM] | M14 melanoma -91.9% [100 µM]

CC(=O)C1CCC2C3CC(C)=C4CC(O)CCC4(C)C3CCC12C (stereo unspecified)
inactive: NCI-H23 lung 99.5% | NCI-H226 lung 93.4% | NCI-H322M lung 103% | HOP-62 NSCLC 124% | NCI-H460 lung 109% | HOP-92 NSCLC 102% | A549/ATCC NSCLC 99.6% | 786-0 renal 94.3% | DU-145 prostate 119% | K-562 leukemia 86.1% | MDA-MB-231 breast 101% | RXF 393 renal 111% | SF-268 CNS 102% | SF-295 CNS 113% | SF-539 CNS 90.7% | UACC-257 melanoma 117% | M14 melanoma 98.1%

O=C(N/N=C/c1ccc([N+](=O)[O-])cc1)c1ccccc1Nc1ccnc(C(F)(F)F)c1
inactive: NCI-H23 lung 62.3% | NCI-H226 lung 70.8% | NCI-H322M lung 83.3% | HOP-62 NSCLC 48.8% | NCI-H460 lung 94.3% | NCI-H522 lung 67.9% | A549/ATCC NSCLC 82% | 786-0 renal 81.8% | COLO 205 colon 103% | DU-145 prostate 98.6% | K-562 leukemia 78% | MALME-3M melanoma 86% | MDA-MB-231 breast 70.4% | RXF 393 renal 91.7% | SF-268 CNS 86.2% | SF-295 CNS 83.8% | SF-539 CNS 84.3% | UACC-257 melanoma 79.4%

COc1ccc(/C=N/NC(N)=S)c(OC)n1
inactive: NCI-H23 lung 108% | NCI-H226 lung 85.7% | NCI-H322M lung 104% | HOP-62 NSCLC 116% | NCI-H460 lung 106% | HOP-92 NSCLC 113% | 786-0 renal 104% | COLO 205 colon 111% | DU-145 prostate 113% | K-562 leukemia 89.5% | MALME-3M melanoma 103% | MDA-MB-231 breast 110% | RXF 393 renal 94.4% | SF-268 CNS 109% | SF-295 CNS 106% | SF-539 CNS 100% | M14 melanoma 104%

Cc1cc(Nc2c3ccccc3nc3ccccc23)ccc1NS(C)(=O)=O
inactive: NCI-H23 lung 47% | NCI-H226 lung 41.8% | NCI-H322M lung 34.3% | HOP-62 NSCLC 36.9% | NCI-H460 lung 14.4% | 786-0 renal 39.8% | COLO 205 colon 18.3% | DU-145 prostate 29.3% | K-562 leukemia 17.7% | MALME-3M melanoma 44.1% | MDA-MB-231 breast 50% | RXF 393 renal 35% | SF-268 CNS 37.5% | SF-295 CNS 34.4% | SF-539 CNS 15% | M14 melanoma 45.1%
active: HOP-92 NSCLC -5.41%

CCN(C(=O)CCl)C(C)(C)C(SSSC(c1ccc(Cl)cc1)C(C)(C)N(CC)C(=O)CCl)c1ccc(Cl)cc1 (stereo unspecified)
active: K-562 leukemia 0.579% | M14 melanoma -15.9%
inactive: NCI-H23 lung 93.6% | NCI-H226 lung 104% | NCI-H322M lung 87.7% | HOP-62 NSCLC 86.6% | NCI-H460 lung 81.1% | HOP-92 NSCLC 47% | 786-0 renal 79.7% | COLO 205 colon 56.8% | DU-145 prostate 85.5% | MALME-3M melanoma 28.9% | MDA-MB-231 breast 73.7% | RXF 393 renal 48.6% | SF-268 CNS 91.1% | SF-295 CNS 89.5% | SF-539 CNS 87.7%
